Out of some 360,000 compounds screened, about 17,000 (4.7%) were called active. About 5% were inconclusive and are not listed. Many of the other results were omitted from the sample, so actives are more common in it than they were. Values without a mark were called inactive. Cut-off read from the data, not from the text of the source: active = activity change below about -50%; inconclusive = mostly about -30% to -49%; inactive = weaker than that.
test: qHTS for Inhibitors of Inflammasome Signaling: IL-1-beta AlphaLISA Primary Screen; settings: THP-1 LPS/ATP IL-1B secretion, 16 h; at 57.5 µM, active compounds read low
Procedure, shortened: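 Secreted IL-1B measured by AlphaLISA bead assay after 16 h compound exposure of THP-1 cells; compounds (final up to 57.5 uM) added 1 h before LPS (250 ng/mL) and ATP (1.25 mM) stimulation; lower signal means less secretion.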
% is set by controls: 0 for no effect and ±100 for the full control effect.

Row | Structure (SMILES) | activity change
1 | CCOc1cc(/C=N/O)ccc1OCc1ccccc1F | -8.72%
2 | COC(=O)C1(C(=O)OC)C/C=C\CN(S(=O)(=O)c2ccccc2[N+](=O)[O-])CCC1 | 18.1%
3 | C=CCc1ccc(OCC(O)CN2CCN(Cc3ccccc3)CC2)c(OC)c1 (stereo not drawn) | -7.39%
4 | COc1ccc(N2CCN(C3CCCCC3NS(=O)(=O)c3ccccc3)CC2)cc1 (stereo not drawn) | -0.438%
5 | CC(C)=CCc1ccc(O)c(=O)cc1C(C)C | 1.89%
6 | NC(=S)NN=Cc1ccc(OC(=O)COc2cc(Cl)c(Cl)cc2Cl)cn1 | 119%
7 | COc1ccc(Br)cc1/C=N/Nc1ccc(S(=O)(=O)Nc2ccccc2C(=O)O)cc1[N+](=O)[O-] | 0%
8 | CC1CCN(C(=O)COC(=O)CCC(=O)c2cccs2)CC1 | 5.83%
9 | Cc1ccc(Cn2c(C)c3cnn(CC(=O)NCCN4CCOCC4)c(=O)c3c2C)cc1 | -4.12%
10 | C[C@@H]1CN([C@@H](C)CO)C(=O)CCCn2nncc2CO[C@H]1CN(C)Cc1ccc(C(F)(F)F)cc1 | 14.2%
11 | COc1ccc2cc1Oc1ccc(cc1)C[C@H]1c3cc(c(OC)cc3CCN1C)Oc1c(O)c(OC)cc3c1[C@H](C2)N(C)CC3 | -107% (active)
12 | O=C1C=CC(=O)N1c1ccc(N2CCCCC2)cc1 | -102% (active)
13 | C#CCOCCOCCOCCNc1nc(N2CCN(C(=O)Cn3cc(CCO)nn3)CC2)nc(N2CCN(C(=O)[C@H](CCCCN)n3cc(CCCC)nn3)CC2)n1 | 2.45%
14 | COc1ccc2nc(N3CCN(C(=O)c4ccc([N+](=O)[O-])o4)CC3)sc2c1 | -88% (active)
15 | O=C1NN(c2ccccc2)C(=O)/C1=C/c1ccc(-c2cccc(C(=O)O)c2)o1 | -4.59%
16 | O=C(CSc1ncn[nH]1)NCc1ccc2c(c1)OCO2 | 17.5%
17 | CCCCCCSc1ccc([C@@H]2[C@@H]3C(=O)N(CC)C(=O)[C@@H]3[C@]3(C(=O)OC)CCCCN23)cc1OC | -74.8% (active)
18 | COc1ccc(C(CNC(=O)CSc2ccccc2)N2CCOCC2)cc1 (stereo not drawn) | 0%
19 | Cc1cc(Cl)ccc1C(=O)C1CCCN(C(=O)c2ccc3c(c2)OCO3)C1 (stereo not drawn) | -15.9%
20 | CCn1c(C)cc(=O)cc1-c1ccc(Cl)cc1 | 12.5%
21 | CC(=O)c1cc(CN2CCC(n3nccc3NC(=O)c3ccccc3Cl)CC2)cs1 | -15.4%
22 | CN(C)/C(=N\OC(=O)c1ccccc1)c1nonc1N | 23.1%
23 | Cc1nc2ccccc2nc(C)c1=NOCc1ccc(Cl)cc1Cl | 0%
24 | COc1cc(C(=O)NNC(=O)CN2C(=O)NC3(CCCC3)C2=O)cc(OC)c1OC | -7.47%

Row | Structure (SMILES) | activity change
25 | COc1cc(NC(=O)Nc2ccc(C)cc2)cc([N+](=O)[O-])c1 | -21%
26 | C=CCNC(=O)CCCC(=O)NCC=C | 0%
27 | O=C1CSC(=S)N1c1ccc(Cl)c(Cl)c1 | 7.49%
28 | Cc1nc2sc(C(=O)c3ccccc3)c(N)c2c2c1CCCC2 | -96% (active)
29 | COc1ccc(C(=O)/C=C/c2cccnc2)c(OC)c1 | -96.6% (active)
30 | Cc1cc(N2CCOCC2)nc2ccc(NC(=S)N3CCN(Cc4ccccc4)CC3)cc12 | -70.6% (active)
31 | COc1ccc(NC(=O)c2cccc(Cl)c2)c[n+]1[O-] | -0.66%
32 | FC(F)(F)c1cccc(N/N=C/c2ccccc2)c1 | -1.73%
33 | COC(=O)CNS(=O)(=O)c1ccc(Cc2ccc(S(=O)(=O)NCC(=O)OC)cc2)cc1 | -100% (active)
34 | CCOc1cc(/C=N/NC(=O)c2ccncc2)cc(Br)c1O | -14.1%
35 | Cc1ccc(OCc2nc(C#N)c(N3CCCC3)o2)cc1 | -58.3% (active)
36 | OC(CNCC1CCCO1)Cn1c2ccc(Br)cc2c2cc(Br)ccc21 (stereo not drawn) | -62.5% (active)
37 | COc1ccccc1OCC(O)CN1CCOCC1 (stereo not drawn) | 5.64%
38 | CC(=O)Nc1ccc(S(=O)(=O)N2CCC(NC(=O)c3ccccc3)CC2)cc1 | 7.08%
39 | O=C(Nc1ccc(C(=O)O)cc1)/C(=C\c1ccccc1)NC(=O)c1ccc(Br)cc1 | -0.689%
40 | Cc1noc(C)c1/C=N/Nc1ccc2ccccc2n1 | -70.6% (active)
41 | COc1ccc(C(=O)CCC(=O)Nc2ccc(Cl)cc2)cc1 | 4.81%
42 | CCN1CCN(C(=O)CSc2ccc(C)cc2)CC1 | -5.59%
43 | Cc1cccc(NC(=O)C(C)SCc2ccccc2)c1 (stereo not drawn) | 58.8%
44 | O=C(Cc1ccccc1)NC(=S)Nc1ccc(N2CCCCC2)cc1 | -8.88%
45 | COc1ccccc1CNCc1cccs1 | 10.3%
46 | CC1Sc2ccc(S(=O)(=O)CCC(=O)NCc3ccccc3Cl)cc2NC1=O (stereo not drawn) | 18.9%
47 | CC(NC(=O)COc1cccnc1[N+](=O)[O-])c1ccc(Cl)cc1Cl (stereo not drawn) | -26%
48 | O=C1CCCC2=C1C(c1cccs1)CC(=O)N2c1ccc(F)cc1 (stereo not drawn) | 20.1%

Row | Structure (SMILES) | activity change
49 | CC(C)=CCCC1(C)C=Cc2c(ccc3c2[nH]c2cc(O)c(C)cc23)O1 (stereo not drawn) | -71.6% (active)
50 | CC(=O)Nc1ccc(-c2ccnc3c2CC(C(=O)NC(C)C)O3)cc1 (stereo not drawn) | -17%
51 | COc1ccc(-c2nn(-c3ccccc3)cc2/C=C\C(=O)N2CCOCC2)cc1[N+](=O)[O-] | -9.66%
52 | CC(=O)N1CCN(C(=O)c2cc(-c3ccc(C)o3)nc3ccccc23)CC1 | 23.1%
53 | Cc1ccc(S(=O)(=O)N2CCN(c3ncnc4ccccc34)CC2)cc1 | -9.9%
54 | O=C(c1ccccc1)N1CCN(c2cc(-c3ccccc3)nc3cc(-c4cccc(Cl)c4)nn23)CC1 | 15.2%
55 | Cc1cccc(C(=O)C(O)(c2ccccc2)C2CCCCC2=O)c1 (stereo not drawn) | 16.6%
56 | Cc1cccc(-n2c(=O)c3c(C)c(C)sc3n(CC(N)=O)c2=O)c1 | 16.6%
57 | Cc1nc(SCC(=O)c2ccccc2)c([N+](=O)[O-])[nH]1 | 23.3%
58 | CSc1ncnc2c1ncn2CCCNCC(C)c1ccccc1 (stereo not drawn) | 17.6%
59 | Cc1ccnc(SC2CC(=O)N(c3ccccc3)C2=O)n1 (stereo not drawn) | -12.7%
60 | Cc1cc(C(=O)O)ccc1[N+](=O)[O-] | -16.6%
61 | O=C(Nc1ccc(S(=O)(=O)N2CCOCC2)cc1)C1CCN(S(=O)(=O)c2ccc(Cl)cc2)CC1 | -6.97%
62 | COC(=O)CCCCCN1C(=O)NC(c2ccc(-c3ccccc3)cc2)C(C(=O)OCc2ccccc2)=C1C (stereo not drawn) | -1.28%
63 | CCc1ccc(NC(=O)CN2C(=O)COc3ccc(S(=O)(=O)N4CCCC4)cc32)cc1 | -54.9% (active)
64 | Cc1cc(-c2nnc(SCC(=O)Nc3ccc(F)cc3)n2N)n[nH]1 | 20.7%
65 | COc1ccc([C@H]2N[C@]3(CCCN(CC4CCCCC4)C3=O)[C@H]3C(=O)N(C)C(=O)[C@@H]23)cc1 | -15%
66 | CCCCc1c(-c2ccc(Cl)cc2)ncn1CCc1ccccc1OC | -109% (active)
67 | CCC(C)C1(C2CCCC2)NC(=O)NC1=O (stereo not drawn) | -5.19%
68 | CCCCNC(=O)C[C@@H]1C[C@@]2(C(=O)OC)CC(C)(C)CC=C2N(Cc2ccco2)C1=O | -1.57%
69 | O=C(CCNC(=O)c1ccccc1Cl)NCc1ccco1 | 2.08%
70 | Cc1ccc(C)c(NC2=NCC(=O)N2c2ccc3c(c2)OCCO3)c1 | 1.69%
71 | COc1ccc(C(=O)N2CCCN(C)CC2)c(OC)c1 | 33.4%
72 | O=[N+]([O-])c1ccc2c(c1)C(N1CCOCC1)/C(=C/C1(O)CCCCC1)O2 (stereo not drawn) | 4.33%

Row | Structure (SMILES) | activity change
73 | CSc1ccc(CN2C(=O)NC3(CCCCCC3)C2=O)cc1 | -60.4% (active)
74 | CCN(CC)CCN(C(=O)c1cc(Cl)sc1Cl)c1nc2cc3c(cc2s1)OCO3 | 0%
75 | COc1cccc(NC(=O)N(C)C[C@@H]2Oc3ncc(Br)cc3C(=O)N([C@@H](C)CO)C[C@H]2C)c1 | 2.84%
76 | COc1ccc(NC(=S)NCCN2CCC(C)CC2)cc1 | -11.9%
77 | C/C(N)=C(/C#N)C(=O)COC(=O)CNS(=O)(=O)c1ccc(C)cc1 | -8.82%
78 | O=C(OCC(=O)c1c[nH]c2ccccc12)c1cccc(O)c1 | -4.98%
79 | COc1ccc(C(O)c2nc(-c3ccc(OC)nc3)cs2)cc1 (stereo not drawn) | 36.7%
80 | CS(=O)(=O)N(CC(=O)N1CCCC1)Cc1ccccc1 | 4.88%
81 | c1ccc(-c2cc(N3CCCCC3)c3ccccc3n2)cc1 | -26.2%
82 | Clc1ccc2nc(CSc3ccccc3)cn2c1 | -87.1% (active)
83 | C=CCn1c(COc2ccc(F)cc2)nnc1SCC(=O)Nc1cccc(S(N)(=O)=O)c1 | -56.5% (active)
84 | CC(=O)N1Cc2cc(C(=O)NCc3cccc(F)c3)nc(-c3cccc(C4=CCCC4)c3)c2[C@H]1CCO | -67.2% (active)
85 | CCOC(=O)Nc1ccc2c(c1)N(C(=O)CCCl)c1ccccc1[S@]2=O | -96.5% (active)
86 | COc1cccc(NC(=O)C2(C)CCN2C(=O)CCC2CCCC2)c1 (stereo not drawn) | 12.2%
87 | C#CCOCCOCCOCCNc1nc(N2CCN(C(=O)[C@H](C(C)C)n3cc(CCO)nn3)CC2)nc(N2CCN(C(=O)[C@H]([C@@H](C)CC)n3cc(CCCN=C(N)N)nn3)CC2)n1 | -5.99%
88 | CCCNC(=O)C1(C)CCCN(C(=O)c2cccc(OC(C)=O)c2C)C1 (stereo not drawn) | 1.04%
89 | CC(C)(C)NCC(O)COc1cccc2[nH]c(=O)[nH]c12 (stereo not drawn) | 4.98%
90 | O=C1NC[C@@H](c2ccccc2)OC(=O)[C@H](Cc2ccc(F)cc2)CC/C=C/C[C@H]1CC(=O)N(CCO)Cc1ccccc1 | -57.4% (active)
91 | COCCNc1ncnc2c1ncn2[C@H]1CN(CCN2CCOCC2)C[C@@H](CO)O1 | 1.62%
92 | Cc1cc(Br)cn2c(Cc3ccsc3)c(-c3ccc(C#N)cc3)nc12 | -10.8%
93 | CCC1=C(OC(=O)N(CC)CC)N2C(=O)OC(=NCC3CC3)[C@]2(C)[C@H]2C1=CC[C@H]1C(=O)N(CC(=O)OC)C(=O)[C@H]12 | 25%

From PubChem BioAssay AID743279 (National Center for Advancing Translational Sciences (NCATS), 2014)
